Results reported in PubChem BioAssay AID1863 (Southern Research Specialized Biocontainment Screening …, 2009).
Several values for one entry are separate records, joined by “and”; a condition that tells them apart may be missing. Equal entries are not always repeated. Hit rate of the full screen: of about 300,000 compounds, about 480 (0.16%) were called active.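 Rule for the calls: active = inhibition over 29.93%, a cutoff 3 SD above the screen mean, later confirmed by dose response; inconclusive = inhibition over 29.93% but no dose response follow-up; inactive = inhibition at most 29.93% or unconfirmed.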 These entries were drawn from the full list. Results with a measured potency or affinity are listed apart.

Assay: inhibitors of PhoP regulon expression, primary screen, Salmonella Typhimurium, GFP reporter (AID 1863);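 note: 0% = low Mg2+ inducing control and 100% = high Mg2+ repressing control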
Settings: S. Typhimurium PhoP-regulated promoter GFP reporter, 4 h; at 50 µM; active compounds read high

inhibition, inactive:
Cc1ccc(N2CC(C(=O)Nc3ccccc3C(=O)NC3CCCCC3)CC2=O)cc1 (stereo unspecified) 3.33%
CC(NC(=O)CCNC(=O)c1ccccc1Cl)C1CC2CCC1C2 (stereo unspecified) 10.5%
Cc1cccc(Nc2cc(=O)[nH]c(=O)[nH]2)c1C 11.8%
Nc1ccn([C@@H]2O[C@H](CO)[C@@H](O)C2O)c(=O)n1 (stereo partly specified) -5.08% and -1.41%
Nc1ccn([C@@H]2O[C@H](CO)[C@@H](O)[C@@H]2O)c(=O)n1 -7.73% and -0.16%
Nc1ncnc2c1ncn2[C@@H]1O[C@H](CO)[C@@H](O)[C@H]1O 3.62%
NC(=O)c1ncn([C@@H]2O[C@H](CO)[C@@H](O)[C@H]2O)c1O 2.19%
Nc1nc(Cl)nc2c1ncn2[C@@H]1O[C@H](CO)[C@@H](O)[C@H]1O -6.56% and 6.76%
Nc1cnn(C2OC(CO)C(O)C2O)c(=O)n1 (stereo unspecified) -3.56%
Cc1cc(C)c(NC(=O)CNC(=O)CN2C(=O)NC3(CCCc4ccccc43)C2=O)c(C)c1 (stereo unspecified) 0.74%
Cc1cccc(Nc2nccc(N(C)C)c2C#N)c1 -5.86%
COc1ccc(-c2noc(CCC(=O)NCCN3CCN(c4ccccc4F)CC3)n2)cc1 -6.34%
O=C(Nc1cccc2ccccc12)N1CC=C(c2ccccc2)CC1 8.64%
CC(CN1CCCCC1)C(=O)NN (stereo unspecified) 2.4%
O=C(CNC(=O)c1ccccc1F)N/N=C/c1cn[nH]c1-c1ccccc1 -11.6%
Cc1cc(OCC(=O)OCC(=O)N(C)c2c(N)n(Cc3ccccc3)c(=O)[nH]c2=O)ccc1Cl -6.01%
O=C(NCC1CCCO1)c1cccnc1Nc1ccccc1F (stereo unspecified) 8.77%
CC1=C(C(=O)Nc2cccc([N+](=O)[O-])c2)C2(CCC(C)CC2)OC1=O (stereo unspecified) -3.06%
O=C(Cc1ccc(-n2c(=O)[nH]c3ccsc3c2=O)cc1)NCc1cccnc1 0.29%
CNC(=S)Nc1cc(C(F)(F)F)ccc1Cl 4.05%
COc1cc(/C=C/C(=O)O)ccc1O -9.92%
COc1cc(/C=C/C(=O)CC(=O)/C=C/c2ccc(O)c(OC)c2)ccc1O 8.28%
O=C(Cn1c(=O)oc2cc(S(=O)(=O)N3CCCC3)ccc21)Nc1ccccc1Br -3.67%
CCNc1nc(NC(C)C)nc(OCC)n1 -7.28%
CCO[C@@H]1OC(C(=O)N2CCN(Cc3ccc4c(c3)OCO4)CC2)=C[C@H](C2CCCCC2)[C@H]1CCCO 2.5%
CCCCCCCNC(=O)C1(CC2CC(c3ccc(Cl)cc3)=NO2)CCN(C(=O)C2(C)CC2)CC1 (stereo unspecified) -5.4%
CCCCCCCNC(=O)C1(CC2CC(c3cccc(Br)c3)=NO2)CCN(C(=O)OC(C)(C)C)CC1 (stereo unspecified) -0.33%
CCCCCCCNC(=O)C1(CC2CC(c3ccccc3)=NO2)CCNCC1 (stereo unspecified) 0.18%
CCCCCCCNC(=O)C1(CC2CC(c3cccc(Br)c3)=NO2)CCN(C(=O)C2CCCC2)CC1 (stereo unspecified) 12.9%
Cc1ccccc1C(=O)Nc1ccccc1NC(=O)c1ccccc1Br -5.42%
CCc1nc(C)cn1S(=O)(=O)c1cc(Br)ccc1OC 1.41%
COC(CNC(=O)C(=O)NCC1OCCN1C(=O)c1ccc(Cl)cc1)OC (stereo unspecified) 12.8%
CC(C)C[C@H](NC(=O)N1CCn2c1nc1ccccc12)C(=O)NCc1ccco1 -1.56%
CCn1ncc([N+](=O)[O-])c1C(=O)Nc1ccc(C)c(C)c1 -7.66%
CN(C)c1ccc2nc3ccc(=[N+](C)C)cc-3sc2c1 -2.55%
Cc1cc2nc(N)sc2cc1C 3.73%
CC1(C)Cn2c(nnc2-c2ccccc2)S1 -3.09%
O=c1[nH]c2ccccc2c(O)c1-c1ccccc1 1.77%
CC[n+]1c(/C=C/c2ccc(OC)c(OC)c2)ccc2ccccc21 -6.54%
CC[n+]1ccccc1/C=C/c1ccc(N(C)C)cc1 -19.2%
CN(CCCS(=O)(=O)[O-])c1ccc(/C=C/c2ccc3ccccc3[n+]2C)cc1 0.91%
CN(C)c1ccc(/C=C/c2cccc[n+]2[O-])cc1 -8.32%
C[n+]1c(/C=C/c2ccc(O)cc2)ccc2ccccc21 18.4%
CN(C)c1ccc(/C=C/c2ccc3ccccc3n2)cc1 0.11%
Cc1ccc(-n2ccnc(SCC(=O)NC3CCCC3)c2=O)cc1Cl -4.24%
COc1ccc(OC)c(NC(=O)C2CCN(C(=O)c3cccs3)CC2)c1 2.52%
O=C(c1cc(F)ccc1F)C1CCCN(C(=O)c2ccco2)C1 (stereo unspecified) -3.85%
COc1ccccc1N1CCN(C(=O)Nc2cccc(Cl)c2)CC1 -5.86%
Cc1c(OCC(=O)NC(Cc2ccc(Cl)cc2)C(=O)O)ccc2c(-c3ccccc3)cc(=O)oc12 (stereo unspecified) -1.09%
COc1cc(/C=C2/CC(C)OC2=O)c([N+](=O)[O-])cc1OC (stereo unspecified) 0.79%
Cc1ccsc1C(C(=O)NCc1ccccc1)N(C(=O)c1csnn1)c1ccccc1 (stereo unspecified) 12.3%
CCc1c(C)nc(N)c(C#N)c1-c1ccccc1 4.1%
O=C1CC(c2ccccc2)CC(O)=C1C=Nc1ccccc1 (stereo unspecified) -10.4%
COc1ccc(C)cc1NC(=O)NNC(=O)C1CCC(C(C)(C)C)CC1 (stereo unspecified) -7.11%
CSc1ccc(CN(C)CC(=O)NCc2ccccc2)cc1 -8.5%
O=C(c1cc2nc(-c3ccco3)cc(C(F)(F)F)n2n1)N1CCN(c2ccc(F)cc2)CC1 -5.29%
CCCCCCCCC[n+]1cccc2c3ccccc3ccc21 -3.12%
CCCC[n+]1c2ccccc2cc2ccccc21 20.6%
CCCCC[n+]1cccc2c3ccccc3ccc21 -3.43%
CCCCCCCC[n+]1cccc2c3ccccc3ccc21 0.34%
Cc1cc(-n2cc(Br)c(=O)[nH]c2=O)nc(-c2ccccc2)n1 -4.05%
O=C(C1CCC1)N1CCc2cc(S(=O)(=O)NCCN3CCN(c4ccccc4F)CC3)ccc21 13.8%
Cc1cc(C)cc(NC(=O)CC2NCCNC2=O)c1 (stereo unspecified) -1.2%
O=C(CC1CCS(=O)(=O)C1)Nc1ccc[nH]c1=O (stereo unspecified) -5.21%
Cc1sc2cc3c(c(C(=O)c4ccccc4)[n+]2c1C)-c1cccc2cccc-3c12 -2.96%
Cc1sc2ccccc2[n+]1CC(=O)c1ccccc1 2.11%
CCCNC(=O)c1cn(CC)c2cc(N3CCN(C(=O)c4ccco4)CC3)c(F)cc2c1=O -3.25%
CCn1cc(C(=O)NN)c(=O)c2cc(F)c(N3CCN(C)CC3)cc21 3.03%
CCn1cc(C(=O)NCCC(C)C)c(=O)c2cc(F)c(N3CCN(C)CC3)cc21 8.97%
CCn1cc(C(=O)N[C@H](C)c2ccccc2)c(=O)c2cc(F)c(N3CCN(C)CC3)cc21 4.39%
CCn1cc(C(=O)NCC(C)C)c(=O)c2cc(F)c(N3CCN(C(=O)c4ccco4)CC3)cc21 5.43%
COc1ccc(CC2(CO)CCN(C(C)COc3ccccc3)CC2)cc1 (stereo unspecified) -5.24%
O=C(NC(=S)Nc1ccc(S(=O)(=O)Nc2ncccn2)cc1)c1ccc(Br)cc1 -1.85%
Cc1cccc(NC(=O)c2cc(NC(=O)C3CC=CCC3C(=O)O)ccc2N2CCOCC2)c1 (stereo unspecified) 13.8%
CCN(CC(=O)Nc1c(F)cccc1F)C(=O)C1(c2ccccc2)CC1 -5.13%
CCC(=O)c1cn(CC(=O)NCc2cccnc2)c2ccccc12 3.99%
Cc1cc(C)cc(OC(=O)CCN2C(=O)C3C4C=CC(C5CC45)C3C2=O)c1 (stereo unspecified) 1.31%
CCOc1ccc2nc(NC(=O)C3CCN(S(=O)(=O)c4cnc[nH]4)CC3)sc2c1 1.27%
CN(C)c1cccc(C(=O)OCC(=O)N2CCc3ccccc3C2)c1 -2.35%
CC1CCN(c2nc3c(c(=O)n(C)c(=O)n3C)n2Cc2ccccc2)CC1 0.23%
O=[N+]([O-])c1ccc(NC(=S)NCC(c2cccnc2)N2CCOCC2)cc1 (stereo unspecified) -4.57%
CCCCCNC(=O)c1cn(CC)c2cc(N3CCN(C)CC3)c(F)cc2c1=O 4.54%
CCCCNC(=O)c1cn(CC)c2cc(N3CCN(C(=O)c4ccco4)CC3)c(F)cc2c1=O -7.68%
C/C(=N\OC(=O)c1ccc(F)cc1)c1ccc(F)c(F)c1 -1.74%
O=C(OCc1ccc(COC(=O)c2ccccn2)cc1)c1ccccn1 -1.35%
CCOC(=O)C1CCCN(Cc2sccc2C)C1 (stereo unspecified) 7.84%
C[C@H](NC(=O)C1CCN(S(=O)(=O)c2ccccc2)CC1)C(=O)NCc1cccc(C(F)(F)F)c1 -1.18%
COC(=O)n1c(=O)oc2cc(S(=O)(=O)N3CCOCC3)ccc21 7.81%
CN(C)C(=O)CN1C(=O)c2cccc3cccc1c23 8.86%
O=C(Nc1ccc2ncccc2c1)c1cc(Cl)ccc1Cl 0.12%
O=C(NCc1ccccc1)C(c1cccnc1)N(C(=O)c1ccccn1)c1ccc(F)cc1 (stereo unspecified) 2.95%
